PubChem BioAssay
Calls of active or inactive are those of the source.

Legend:
[1] = system: Plasmodium falciparum Sir2 (PF13_0152, Sir2A); assay: Plasmodium falciparum Sir2A binding compounds – biochemical, small-molecule microarray, 635 nm fluorescence, primary screen (AID 1098); settings: fluorescence 635 nm, higher = more signal;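 further: score merges spot fluorescence intensity with its signal-to-noise ratio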
[2] = probe aDKK1 binding to arrayed compounds – biochemical, biotinylated probe, 635/667 nm fluorescence, primary screen (AID 1099); settings: small-molecule microarray, higher = more signal;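 further: score merges 667nm spot fluorescence with signal to noise across triplicate slides; reference of the scale not given here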
[3] = probe aCHRDL2 binding to arrayed compounds – biochemical, biotinylated probe, 635/667 nm fluorescence, primary screen (AID 1100); settings: small-molecule microarray, higher = more signal
[4] = change in splice reporter luminescence, either direction, cell-based, HEK293, spliceosome inhibition project, primary screen (AID 1101); settings: HEK293 splicing luciferase reporter, 24 h, higher = more signal, called active from +8 up or from −8 down;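 further: HEK293 cells carrying a splicing-competent luciferase reporter gene; test concentration not given here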
[5] = target: Fibroblast growth factor 10 (Homo sapiens) (UniProt O15520); assay: compounds binding fibroblast growth factor 10 – biochemical, small-molecule microarray, 635 nm fluorescence, primary screen (AID 1102); settings: FGF10 binding, fluorescence 635 nm, higher = more signal
Fibroblast growth factor 10 (Homo sapiens), sequence (O15520 whole entry, looked up): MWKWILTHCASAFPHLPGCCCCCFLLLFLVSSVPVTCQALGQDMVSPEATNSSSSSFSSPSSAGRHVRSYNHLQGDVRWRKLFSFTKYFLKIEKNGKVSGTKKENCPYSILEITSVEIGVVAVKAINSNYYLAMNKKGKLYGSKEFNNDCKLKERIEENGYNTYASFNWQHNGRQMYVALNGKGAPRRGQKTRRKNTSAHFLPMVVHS

[6] = system: glycogen synthase kinase-3 (GSK3A per assay name; protocol says GSK3B); assay: compounds binding glycogen synthase kinase-3 – biochemical, small-molecule microarray, 635 nm fluorescence, GSK3A, primary screen (AID 1103); settings: fluorescence 635 nm, higher = more signal; further: the record names both GSK3A and GSK3B
[7] = target: Epidermal growth factor receptor (Homo sapiens) (UniProt P00533); assay: compounds binding epidermal growth factor receptor – biochemical, small-molecule microarray, 635 nm fluorescence, primary screen (AID 1104); settings: EGFR binding, higher = more signal;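 further: score merges 667 nm emission intensity with spot signal to noise over triplicate slides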
Epidermal growth factor receptor (Homo sapiens), sequence (P00533 whole entry, looked up): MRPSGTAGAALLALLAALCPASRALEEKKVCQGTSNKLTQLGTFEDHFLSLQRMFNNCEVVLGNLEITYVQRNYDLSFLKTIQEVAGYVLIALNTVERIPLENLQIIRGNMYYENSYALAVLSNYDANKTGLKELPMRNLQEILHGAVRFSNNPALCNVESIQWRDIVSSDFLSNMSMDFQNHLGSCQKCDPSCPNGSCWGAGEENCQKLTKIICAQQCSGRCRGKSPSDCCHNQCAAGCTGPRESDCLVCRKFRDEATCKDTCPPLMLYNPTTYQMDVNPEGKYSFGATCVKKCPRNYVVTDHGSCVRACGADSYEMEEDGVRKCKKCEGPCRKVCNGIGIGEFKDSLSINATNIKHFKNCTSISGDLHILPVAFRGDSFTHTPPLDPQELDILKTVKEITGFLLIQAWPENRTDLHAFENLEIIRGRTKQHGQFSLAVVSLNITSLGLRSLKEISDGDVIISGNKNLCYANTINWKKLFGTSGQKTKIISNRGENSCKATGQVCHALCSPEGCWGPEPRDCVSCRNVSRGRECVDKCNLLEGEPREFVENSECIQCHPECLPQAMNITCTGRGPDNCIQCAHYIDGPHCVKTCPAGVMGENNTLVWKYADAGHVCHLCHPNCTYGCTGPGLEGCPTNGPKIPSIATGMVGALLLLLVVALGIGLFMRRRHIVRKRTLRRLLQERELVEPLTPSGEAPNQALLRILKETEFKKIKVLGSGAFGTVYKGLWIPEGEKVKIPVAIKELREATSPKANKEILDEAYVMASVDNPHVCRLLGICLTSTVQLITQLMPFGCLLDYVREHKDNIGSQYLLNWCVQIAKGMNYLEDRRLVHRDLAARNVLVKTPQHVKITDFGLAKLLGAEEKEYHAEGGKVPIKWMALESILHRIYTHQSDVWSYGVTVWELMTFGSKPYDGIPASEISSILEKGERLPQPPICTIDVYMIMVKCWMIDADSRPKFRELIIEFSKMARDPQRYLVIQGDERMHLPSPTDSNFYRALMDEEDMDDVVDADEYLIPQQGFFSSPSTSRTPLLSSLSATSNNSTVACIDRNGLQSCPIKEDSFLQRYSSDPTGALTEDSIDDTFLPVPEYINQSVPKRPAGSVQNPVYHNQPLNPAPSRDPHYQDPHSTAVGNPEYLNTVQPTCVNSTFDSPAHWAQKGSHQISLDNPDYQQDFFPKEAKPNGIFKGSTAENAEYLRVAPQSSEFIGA

[8] = target: Follistatin-related protein 3 (Homo sapiens) (UniProt O95633); assay: compounds binding follistatin-related protein 3 – biochemical, small-molecule microarray, 635 nm fluorescence, primary screen (AID 1105); settings: FSTL3 binding, higher = more signal;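 further: score merges emission near 667 nm and signal to noise per printed spot across three slides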
Follistatin-related protein 3 (Homo sapiens), sequence (O95633 whole entry, looked up): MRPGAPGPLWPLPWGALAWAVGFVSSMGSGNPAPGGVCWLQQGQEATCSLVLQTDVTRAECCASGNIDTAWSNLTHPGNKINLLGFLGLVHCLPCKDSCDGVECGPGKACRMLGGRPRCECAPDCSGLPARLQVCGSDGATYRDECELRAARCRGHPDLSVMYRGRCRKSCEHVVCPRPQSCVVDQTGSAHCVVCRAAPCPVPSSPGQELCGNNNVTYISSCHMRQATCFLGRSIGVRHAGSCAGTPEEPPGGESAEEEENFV

[9] = target: Dickkopf-related protein 1 (Homo sapiens) (UniProt O94907); assay: small molecules binding DKK1 protein – biochemical, small-molecule microarray, 635 nm fluorescence scan, primary screen (AID 1106); settings: higher = more signal;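 further: score merges emission near 667 nm with signal to noise over three replicate slides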
Dickkopf-related protein 1 (Homo sapiens), sequence (O94907 whole entry, looked up): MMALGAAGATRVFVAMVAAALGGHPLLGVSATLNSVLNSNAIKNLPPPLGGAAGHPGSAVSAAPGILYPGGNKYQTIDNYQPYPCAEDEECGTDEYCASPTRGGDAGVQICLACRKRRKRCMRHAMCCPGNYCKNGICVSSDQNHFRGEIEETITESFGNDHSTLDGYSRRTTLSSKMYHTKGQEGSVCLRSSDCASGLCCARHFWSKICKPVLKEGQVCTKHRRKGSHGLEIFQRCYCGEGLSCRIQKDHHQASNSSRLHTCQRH

[10] = system: Inhibin beta A chain (activin A); assay: small molecules binding activin A – biochemical, small-molecule microarray, 635 nm fluorescence scan, primary screen (AID 1107); settings: INHBA, higher = more signal;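 further: mouse activin A protein probed at 4.33 µg/mL on printed slides; score merges bound-protein fluorescence near 667 nm with spot signal-to-noise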

SMILES	composite z-score [1]	composite z-score [2]	composite z-score [3]	z-score [4]	composite z-score [5]	composite z-score [6]	composite z-score [7]	composite z-score [8]	composite z-score [9]	composite z-score [10]
O=C1NC(=O)C2C1C=CC(C(O)c1ccc([N+](=O)[O-])cc1)N2Nc1ccccn1 (stereo not given)	-0.0076	0.0152	0.14	1.34 (inactive)	0.32	-0.34	0.633	-0.0907	0.328	0.854
C=C(C)[C@@H]1CC=C(C(O)C2C=CC3C(=O)N(c4ccccc4)C(=O)C3N2Nc2ccc([N+](=O)[O-])cc2)CC1 (stereo not given in full)	-0.0606	0.32	0.822	-0.682 (inactive)	1.27	1.31	0.613	1.44	-0.103	0.883
C#CCN1[C@@H](Cc2ccccc2)C(=O)O[C@H](Cc2ccccc2)[C@@H]1/C=C/C1CC1	0.345	-0.251	-0.505	-0.29 (inactive)	0.209	0.524	-0.333	0.22	0.156	0.781
COc1cc(CO)cc(I)c1O[C@H]1C=C(C(=O)NCCO)C[C@@H]2O[C@H]12	0.6	0.298	0.0558	1 (inactive)	1.77	1.33	0.989	1.45	1.34	0.643
COc1ccc([Si](C)(C)[C@@H]2[C@@H](CC(=O)N(CCO)Cc3ccccc3)O[C@]3(C(=O)N(Cc4ccc(N5C(=O)c6cccc7cccc5c67)cc4)c4ccccc43)[C@H]2C)cc1	1.17	-0.0669	0.0161	-1.33 (inactive)	0.404	0.01	0.317	0.12	0.283	0.516
O=C(NC1CC1)[C@@H]1c2ccccc2C(=O)N(CC23CC4CC(CC(C4)C2)C3)[C@H]1c1ccc(CO)cc1	0.728	-0.226	-0.0162	-0.724 (inactive)	1.41	1.32	1.03	1.43	1.28	0.372
C=CCOC(=O)[C@@H]1[C@H]2C(=O)O[C@H](c3ccccc3)[C@H](c3ccccc3)N2[C@H](c2ccc(OCCOC(=O)[C@H]3C[C@H]4C(=O)N5CCC[C@H]5C(=O)N4[C@H]3c3cccc(OCCO)c3)cc2)[C@@]12C(=O)Nc1ccc(I)cc12	1.56	-0.0777	0.0879	0.388 (inactive)	1.05	1.24	1.08	1.42	1.06	-0.0842
O=C1N(CCS(=O)(=O)c2ccccc2)c2ccccc2C[C@]12N=C(c1ccc(OCCCO)cc1)O[C@@H]2c1ccccc1	1.23	0.924	0.775	0.276 (inactive)	1.02	1.19	0.468	1.34	1.01	0.865
CO[C@H]1O[C@H](CO)[C@@H](OC(=O)Nc2ccc3c(c2)OCO3)[C@H](OC(=O)Nc2ccccc2-c2ccccc2)[C@H]1OC(=O)Nc1ccccc1-c1ccccc1	0.977	0.446	0.591	0.617 (inactive)	1.03	1.31	-0.294	0.398	-0.0521	0.411
COc1ccc(C(=O)Nc2ccc3c(c2)[C@@]2(O[C@H](CCO)[C@@H]([Si](C)(C)c4ccc(OC)cc4)[C@@H]2C)C(=O)N3Cc2ccccc2)cc1	0.578	-0.267	0.546	-4.86 (inactive)	0.517	0.369	0.252	0.527	0.27	1.17
COCCCNC(=O)[C@@]1(Sc2ccc(C)cc2)CC(=O)N(Cc2ccccc2C(F)(F)F)[C@@H]1c1ccc(CO)cc1I	0.284	0.583	1.07	-0.411 (inactive)	-1.02	-0.981	-1.44	-1.73	-0.831	1.02
CCCCCC1=C2CNC(Cc3ccccc3)(C(=O)OC)C=C2C(C)C1=O (stereo not given)	0.0442	0.926	1.37	73.6 (active)	-0.0286	-1.16	-0.779	-0.733	-1.84	1.47
COc1ccc([Si](C)(C)[C@H]2[C@H](CC(=O)N3CCC[C@H]3CO)O[C@@]3(C(=O)N(Cc4ccc(N5CCCCC5=O)cc4)c4ccccc43)[C@@H]2C)cc1	1.17	-0.28	-0.466	-1.16 (inactive)	1.18	1.09	0.639	1.23	0.863	0.704
O=C(NCc1ccccc1)[C@@H]1c2ccccc2C(=O)N(Cc2cc(C(F)(F)F)cc(C(F)(F)F)c2)[C@H]1c1ccc(CO)cc1	0.569	0.0477	0.184	0.000819 (inactive)	1.13	1.25	0.171	1.04	0.517	0.277
COC(=O)[C@]1(Cc2ccccc2)N=C(c2ccc(OCCCO)cc2)O[C@@H]1c1ccccc1CN=[N+]=[N-]	0.965	0.266	0.98	1.76 (inactive)	0.506	0.509	-0.296	0.175	-0.0456	0.702
[N-]=[N+]=NCc1ccccc1[C@@H]1OC(c2ccc(OCCCO)cc2)=N[C@]1(Cc1ccccc1N=[N+]=[N-])C(=O)O	1.45	1.35	1.11	-1.48 (inactive)	1.15	1.26	0.268	1.03	-0.075	0.848
CCCN1C(=O)[C@@]2(c3ccc([N+](=O)[O-])cc3)CC(=O)N(CC34CC5CC(CC(C5)C3)C4)[C@@H]2c2ccc(CO)cc21	-0.596	0.0721	0.342	0.331 (inactive)	-0.334	-0.619	-0.381	-0.701	-0.626	0.378
Cc1ccccc1C(O)C1C=CC2C(=O)N(c3ccccc3)C(=O)C2N1Nc1ccccc1 (stereo not given)	1.37	1.01	1.25	-0.00177 (inactive)	0.96	0.65	0.0981	1.17	0.0843	1.45
COc1ccc([Si](C)(C)[C@H]2[C@H](CC(=O)N3Cc4ccccc4C[C@H]3CO)O[C@@]3(C(=O)N(c4ccccc4)c4ccccc43)[C@@H]2C)cc1	1.64	-0.179	-0.339	-0.691 (inactive)	1.11	1.27	1.13	1.45	0.75	1.47
CC(C)C(=C=CC[C@H](O)c1ccccc1OCCO)C[C@H](O)COCc1ccccc1	1.63	-0.293	-0.0177	-0.114 (inactive)	0.444	-0.409	-0.593	-0.428	-0.42	0.482
COc1ccc(C(=O)Nc2cccc(CN3C(=O)[C@@]4(O[C@@H](CC(=O)N5CCC[C@H]5CO)[C@H]([Si](C)(C)c5ccc(OC)cc5)[C@H]4C)c4ccccc43)c2)cc1	1.21	-0.0379	-0.183	1 (inactive)	0.43	0.744	0.527	0.839	0.496	0.182
COCCCN1C(=O)[C@@]2(c3ccc([N+](=O)[O-])cc3)CC(=O)N(CC34CC5CC(CC(C5)C3)C4)[C@@H]2c2ccc(CO)cc21	1.47	-0.183	-0.0705	-0.515 (inactive)	0.329	0.541	-0.557	0.458	-0.104	0.405
COCCOC(=O)N1C(=O)[C@@]2(c3cc(C#CCNC(N)=O)ccc31)[C@H](C(=O)Nc1nc3ccccc3s1)[C@H]1C(=O)O[C@H](c3ccccc3)[C@H](c3ccccc3)N1[C@@H]2c1ccccc1OCCO	0.678	0.376	0.812	-0.549 (inactive)	1.38	0.392	0.597	1.05	0.397	1.22
C=C(C)[C@@H]1CC=C(C(O)C2C=CC3C(=O)N(C)C(=O)C3N2Nc2ccc([N+](=O)[O-])cc2[N+](=O)[O-])CC1 (stereo not given in full)	0.626	0.989	1.05	1.86 (inactive)	0.85	1.28	0.963	1.04	0.0615	1.35
O=C1[C@H]2C=C(I)[C@H](C[C@@H]2OCCCCCCO)[C@@]12CO2	0.525	-0.261	0.191	0.0312 (inactive)	0.281	-0.454	0.677	1.39	1.15	1.43
C=CC[C@@]1(C(=O)OC)N=C(c2ccc(OCCCO)cc2)O[C@@H]1c1ccccc1N=[N+]=[N-]	1.5	0.6	1	-1.61 (inactive)	1.32	1.32	1.38	1.22	0.685	0.767
CO[C@H]1O[C@H](CO)[C@@H](OC(=O)Nc2ccccc2)[C@H](OC(=O)Nc2ccccc2)[C@H]1OC(=O)Nc1ccccc1	1.48	-0.0074	-0.0165	-0.405 (inactive)	1.48	1.25	0.0428	0.41	0.183	0.232
CC(C)C[C@@H]1NC(=O)[C@@]23C(=O)N[C@@H](Cc4ccccc4)C2[C@H](C)[C@@]2(C)O[C@H]2C3/C=C/C/C=C\CNC(=O)CNC1=O (stereo not given in full)	1.19	-0.268	-0.51	0.103 (inactive)	0.452	0.202	0.127	0.768	0.268	1.4
